Laboratory results as given in PubChem BioAssay (EPA / NIEHS).
Calls of active or inactive are those of the source. The calls were made as follows: active = hit-call score of the fitted dose curve at least 0.9, where 1 is the maximum; inconclusive = response in the unintended direction; inactive = score below 0.9.

assay: CPHEA_Stoker_NIS_Cytotoxicity: Cytotoxicity Assessment for CPHEA's Radioactive Iodide Uptake (RAIU) Assay for Sodium/Iodide Symporter (NIS) Inhibition, Stoker and Laws Labs (AID 2283897);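 as to AC50: active means loss of ATP signal versus DMSO meaning cytotoxicity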
Protocol: CPHEA_Stoker_NIS is a cell-based, single-readout assay that uses hNIS-HEK293T-EPA, a novel human kidney cell line expressing human NIS, with measurements taken at 2 hours after chemical dosing in a 96-well plate. This radioactive iodide uptake (RAIU) assay is used to identify inhibitors of NIS-mediated iodide uptake. A parallel cytoxicity assay (Cell Titer Glo, Promega) was also run in the same cell line.CPHEA_Stoker_NIS_Cytotoxicity is one of 2 assay components measured from the CPHEA_Stoker_NIS assay. It is designed to make measurements of atp content, a form of viability reporter, as detected with bioluminescence signals by Luciferase-coupled ATP quantitation technology.Data from the assay component CPHEA_Stoker_NIS_Cytotoxicity was analyzed at the endpoint, CPHEA_Stoker_NIS_Cytotoxicity, in the positive analysis fitting direction relative to DMSO as the negative control and baseline of activity. Using a type of viability reporter, measures of ATP content for loss-of-signal activity can be used to understand the viability. To generalize the intended target to other relatable targets, this assay endpoint is annotated to the cell cycle intended target family, where the subfamily is cytotoxicity.
hNIS-HEK293T-EPA cells were seeded with a MultiFlo FX dispenser (BioTek, Winooski, VT) into ScintiPlate-96 microplates (Perkin Elmer, Waltham, MA) at a density of 4.0x10^4 cells per well in 200uL growth media and incubated for 40 hours before experimentation. On day of the assay, carrier-free 125I (Perkin-Elmer, Waltham, MA; specific activity: 17.4Ci/mg) was diluted with Hanks' balanced salt solution (Sigma, St. Louis, MO) supplemented with 10mM HEPES (uptake buffer; pH 7.4) at 5uCi/mL (288pg 125I/mL uptake buffer; 2.30nM). The assay was initiated by washing cells twice with 200uL uptake buffer using a 96-well Tecan HydroSpeed plate washer (Tecan, Mannedorf, Switzerland). Uptake buffer (59.7uL) was then added back to each well. Chemical samples (350nL at 200X) were administered using the HDR tool as previously described to achieve a 1X chemical/0.5% final DMSO concentration with subsequent addition of 10uL of 125I dilution (final [125I]: 329pM; 2.88pg/well) for a final reaction volume of 70uL/well. Cells were incubated at room temperature for 2 hours and then washed twice with 200uL ice cold uptake buffer. All uptake buffer was aspirated from wells, plates were sealed, and read on a MicroBeta2 plate reader (Perkin Elmer, Waltham, MA) using a detection protocol to measure CPM corresponding to intracellular 125I concentration. Each chemical concentration (0.001, 0.01, 0.1, 1.0, 10, and 100uM) was assayed in triplicate with three independent biological replicate plates (3 sequential cell passages). Additionally, a concentration response of NaClO4 (0.001, 0.01, 0.1, 1.0, 10, and 100uM) served as a positive control inhibition curve on each RAIU assay plate. DMSO control wells were assayed on each plate as a measure of maximum iodide uptake for normalization and determination of intra- and inter-assay variation. (Toxicol In Vitro, 2017, 40:66-78).

| Compound | outcome | AC50 |
| --- | --- | --- |
| CCCCC(CC)C(=O)OCCOCCOCCOC(=O)C(CC)CCCC (stereo not given) | inactive | – |
| Cc1nccn1-c1ccc(Sc2cccc(C3(C(N)=O)CCOCC3)c2)cc1 | inactive | – |
| CCCCOC(=O)c1ccccc1 | inactive | – |
| CC(C)c1nnc2ccc(-c3ocnc3-c3cc(F)ccc3F)cn12 | inactive | – |
| COc1cc(C(C)C)c2c(c1)S(=O)(=O)N(COc1cc(=O)n3cccc(OCCN4CCCCC4)c3n1)C2=O | inactive | – |
| CC(C)C(=O)Nc1ccc([N+](=O)[O-])c(C(F)(F)F)c1 | inactive | – |
| Cn1cc[nH]c1=S | inactive | – |
| c1ccc(C(O[C@@H]2CCCN(CCc3ccc4c(c3)OCO4)C2)c2ccccc2)cc1 | inactive | – |
| CCCCCCCCCCCCCCCCOS(=O)(=O)O | inactive | – |
| CCCCN1C(=O)[C@@H]([C@H](O)C2CCCCC2)NC(=O)C12CCN(Cc1ccc(Oc3ccc(C(=O)O)cc3)cc1)CC2 | inactive | – |
| C=CCc1cc(S(=O)(=O)c2ccc(O)c(CC=C)c2)ccc1O | – | 36.8 µM (active) |
| CCN(CC)C(=S)SSC(=S)N(CC)CC | inactive | – |
| CCc1ccc(O)c(C(C)(C)C)c1 | inactive | – |
| NC(=O)N1c2ccccc2C=Cc2ccccc21 | inactive | – |
| OCC(CO)(CO)CO | inactive | – |
